# High-throughput results: PubChem, National Center for Advancing Translational Sciences (NCATS)
# Only some compounds are listed: those with a hit (about 0.26% of all), similar ones and a draw of the others.
# LMNA splice mod – changes lamin A minigene splicing in HeLa cells. HeLa LMNA splicing GFP/RFP minigene ratio, 48 h. Potency, µM (top dose mostly 46.1 µM), hits mostly inhibitors. 200,000 compounds, 0.01% hits. AID 1487; active = well fitted inhibition curve with a large enough effect in the signal ratio, with a control signal flat, not every such curve was filed as active; inconclusive = small, poorly fitted or top-dose-only effect, or effect the other way, or a change in a side signal; the % refers to the signal ratio
#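 Read-out is the ratio of GFP to DsRed2 object intensity, acquired by 488 nm laser-scanning cytometry on HeLa lamin A-EGFP minigene reporter cells. Compound incubation 48 hrs at 37 °C in Opti-MEM with 2% FBS; DMSO 0.5% final.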
# Menin MLL FP FL – inhibitors of human menin-MLL interaction, wild-type MLL peptide; FP activity change, % at 61.4 µM; Fluorescence polarization, fluorescein-MLL peptide displacement from menin; 290,000 tested, under 10 active; active = well fitted curve in the direction sought with a large enough effect in the polarisation, not every such curve was filed as active; inconclusive = small, poorly fitted or top-dose-only effect, or effect the other way, or a change in a side signal; inactive = no such curve, though single readings can be large or run the other way; the % refers to the polarisation
# Menin-MLL TR inh – displaces Texas Red mutant MLL peptide from human menin; AID 1768; 270,000 compounds, 0.23% hits; O00255; Potency, µM (titrated, usually from 61.6 µM), actives largely listed as inhibitors; Menin + Texas Red MLL mutant peptide, fluorescence polarization; active = well fitted inhibition curve with a large enough effect in the polarisation, with a control signal flat, not every such curve was filed as active; inconclusive = small, poorly fitted or top-dose-only effect, or effect the other way, or a change in a side signal; inactive = no such curve, though single readings can be large or run the other way; the % refers to the polarisation
# Target sequence (O00255 whole entry, looked up): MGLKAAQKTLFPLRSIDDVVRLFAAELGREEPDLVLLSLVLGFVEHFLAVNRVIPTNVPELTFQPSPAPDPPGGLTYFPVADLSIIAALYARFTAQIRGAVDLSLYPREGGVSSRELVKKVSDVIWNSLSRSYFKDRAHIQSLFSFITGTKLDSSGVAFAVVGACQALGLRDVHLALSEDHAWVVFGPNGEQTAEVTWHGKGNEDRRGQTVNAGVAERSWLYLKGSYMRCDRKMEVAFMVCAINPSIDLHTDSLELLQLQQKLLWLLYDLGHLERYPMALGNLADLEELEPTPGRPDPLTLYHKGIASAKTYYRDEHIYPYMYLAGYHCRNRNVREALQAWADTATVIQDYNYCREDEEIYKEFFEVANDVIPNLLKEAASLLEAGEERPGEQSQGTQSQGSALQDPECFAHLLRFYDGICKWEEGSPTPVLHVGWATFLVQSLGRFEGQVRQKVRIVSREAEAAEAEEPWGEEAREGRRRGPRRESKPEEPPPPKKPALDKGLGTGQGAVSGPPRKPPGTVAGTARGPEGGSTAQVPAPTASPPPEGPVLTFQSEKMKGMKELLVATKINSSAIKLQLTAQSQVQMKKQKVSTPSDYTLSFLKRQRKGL
# CXXC DNA block – blocks binding of human MLL CXXC domain to DNA | Q03164 | Potency, µM (titrated, usually from 115 µM), actives largely listed as inhibitors | MLL-CXXC / FITC-HOXA9 DNA fluorescence polarization | 290,000 compounds, 0.037% hits; active = well fitted inhibition curve with a large enough effect in the polarisation, with a control signal flat, not every such curve was filed as active; inconclusive = small, poorly fitted or top-dose-only effect, or effect the other way, or a change in a side signal; inactive = no such curve, though single readings can be large or run the other way; the % refers to the polarisation
#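 Purified MLL-CXXC (added from a 7 uM solution) was preincubated 5 min at ambient with pinned compounds in 50 mM Tris-HCl pH 7.5, 50 mM NaCl, 1 mM DTT, 0.05% BSA. Fluorescein-labeled HOX-A9 DNA (50 nM solution) followed, 30 min, then polarization read.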
# Epigenetic derep – regulators of epigenetic silencing causing reporter derepression in mouse cells | 280,000 compounds, 0.2% hits | AID 1865 | Potency, µM (highest dose often 53.9 µM), hits mostly activators | murine LDR cells, GFP reporter derepression, 30 h; active = well fitted activation curve with a large enough effect; inconclusive = small, poorly fitted or top-dose-only effect; also: nearly all actives have a fitted effect of over 60% in size
#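 GFP-positive cell count by laser-scanning cytometry (objects 20–120 um) after 30 h, 37 C compound exposure of murine LDR cells; reporter is CMV-GFP integrated at a silenced locus, inducible by HDAC or DNMT inhibitors.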
# Hits are given with their value; – = inactive; ? = inconclusive; · = not tested or not shown; [ ] = another dose, or the depositor's remark.
SMILES,LMNA splice mod,Menin MLL FP FL,Menin-MLL TR inh,CXXC DNA block,Epigenetic derep
CCN(CC)c1ccc(/C=C(/C#N)c2nc3ccccc3[nH]2)c(OC(C)C)c1,?,?,·,?,13µM
O=C1CC(c2ccc3c(c2)OCO3)c2cc(O)ccc2O1 (stereo not drawn),·,–,?,·,–
COc1ccc(N2CCN(C(=O)c3cc(=O)c4cc(C)ccc4o3)CC2)cc1,·,–,?,–,·
O=C(Nc1nccs1)c1cccc(N2C(=O)c3cccc4c([N+](=O)[O-])ccc(c34)C2=O)c1,–,?,?,–,13µM
O=C1NN(C(=O)Nc2ccc(Br)cc2)C(c2ccccc2)C1c1ccccc1 (stereo not drawn),·,–,–,·,·
N#Cc1c(C(F)(F)F)cc(-c2cccs2)nc1SCC(=O)Nc1cccc(Cl)c1,·,·,·,·,–
CCOc1cccc(/C=C(/C#N)c2nc3ccccc3[nH]2)c1OCC(=O)O,·,–,–,?,·
CN(C)CCNC(=O)c1ccc(Cc2nc3ccccc3[nH]2)cc1,·,·,·,·,–
CCN(CC)c1ccc2cc(-c3nnc(-c4ccccc4)o3)c(=O)oc2c1,?,?,–,?,3.2µM
CN1CCC(CNC(=O)c2ccc(Cc3nc4ccccc4[nH]3)cc2)CC1,·,·,·,·,–
CCN(CC)CCCC(C)Nc1c2ccc(Cl)cc2nc2ccc(OC)cc12 (stereo not drawn),?,?,?,?,3.2µM
CC(=O)Nc1ccc(NC(=O)c2ccc(N(C)S(=O)(=O)c3ccc(C)cc3)cc2)cc1,·,·,·,–,·
CCN1CCN(CCCNC(=O)c2cc3cc4ccc(OC)cc4nc3o2)CC1,–,–,?,–,–
NS(=O)(=O)c1cccc(NS(=O)(=O)c2ccc(/C=C/C(=O)OCC(=O)c3ccc(Br)cc3)cc2)c1,–,–,28µM,–,–
CC1CCN(S(=O)(=O)c2nnc(NC(=O)c3cccc(Br)c3)s2)CC1,–,·,·,·,–
COCc1cc(O)c(O)c(O)c1-c1c(COC)cc(O)c(O)c1O,·,?,?,·,–
O=C(O)c1ccc(F)c(S(=O)(=O)Nc2cccc(F)c2)c1,·,·,·,·,–
O=C(NCCN1CCCC1)c1ccc(Cc2nc3ccccc3[nH]2)cc1,·,·,·,·,–
COc1ccc(/C=C/C(=O)Nc2ccc3nc(N4CCC(C)CC4)cc(C)c3c2)cc1,·,·,·,·,22µM
CCOC(=O)c1ccc(NC(=O)CSc2nc(-c3ccc(F)cc3)cc(C(F)(F)F)c2C#N)cc1,·,·,·,·,7.1µM
COc1ccc(N2CCN(C(=O)c3cc(=O)c4cc(C)cc(C)c4o3)CC2)cc1,·,–,11µM,–,·
CC1=C(C(=O)O)N2C(=O)[C@@H](NC(=O)[C@@H](N)c3ccccc3)[C@@H]2SC1,?,–,–,·,–
O=C(c1ccccc1)c1c2c(cc3sc4ccccc4[n+]13)-c1cccc3cccc-2c13,?,?,?,?,11µM
O=c1oc2ccc3ccccc3c2cc1-c1nnc(-c2ccccc2)o1,?,–,–,–,–
Cc1cc(N2CCCCC2)nc2ccc(NC(=O)/C=C/c3ccc(OC(C)C)cc3)cc12,·,·,·,·,–
SMILES,LMNA splice mod,Menin MLL FP FL,Menin-MLL TR inh,CXXC DNA block,Epigenetic derep
O=C(c1cc(-c2ccc(F)cc2)on1)N1CCCC1,–,–,–,–,16µM
O=c1c2c([nH]n1-c1ccccc1)CCCC2,?,–,?,–,–
COc1cccc(C2=Nn3c(nnc3-c3ccccc3C)SC2)c1,·,–,–,·,·
CCn1cc([N+](=O)[O-])c(C(=O)N2N=C(c3ccc4ccccc4c3)CC2c2cc(Br)ccc2O)n1 (stereo not drawn),?,–,11µM,–,–
O=c1[nH]n(-c2ccccc2)c(=O)c(Cl)c1Cl,–,–,13µM,–,–
CCc1ccc(S(=O)(=O)Nc2ccc(O)c(C(=O)O)c2)cc1,·,·,·,·,–
CN(C)c1ccc(-c2nc(NC3CCNCC3)c3ccccc3n2)cc1,?,–,–,·,2.8µM
O=[N+]([O-])c1ccc(/C=N/NC(=S)Nc2ccc(Cl)cc2Cl)s1,·,–,·,–,22µM
C=CCN1C(=O)/C(=C2/Sc3ccc(OC)cc3N2C)SC1=Nc1cccc(O)c1,·,–,?,–,10µM
N#Cc1c(C(F)(F)F)cc(-c2cccs2)nc1SCC(=O)Nc1cccc(Br)c1,·,·,·,·,10µM
COC(=O)C(C(=O)OC)C1O[C@@]23COCCC2(C)C3c2ccccc21 (stereo partly drawn),·,–[11.7 µM],–[11.7 µM],·,–[10.1 µM]
COc1ccc(C(=O)Nc2ccccc2C(=O)NC(Cc2ccc(O)cc2)C(=O)NNC(=O)c2ccccc2Cl)cc1 (stereo not drawn),–,–,28µM,–,?
COc1cc(/C=C(/C#N)C(=O)Nc2ccccc2)ccc1OCc1ccc(C(=O)O)cc1,–,–,–,–,–
CCN(CC)C(=O)CSc1nc(-c2cccs2)cc(-c2cccs2)c1C#N,–,?,–,–,35µM
COc1ccccc1N1CCN(Cc2cc(COC(C)C)c3cccnc3c2O)CC1,·,·,·,·,3.5µM
CC(C)C[C@@H](/C=C/S(C)(=O)=O)NC(=O)[C@H](CC(C)C)NC(=O)[C@H](CC(C)C)NC(=O)OCc1ccccc1,·,·,·,·,6.3µM
Fc1ccccc1Nc1nc2ccccc2n2nnnc12,–,?,–,–,?
O=C(O)c1cc(O)c2c(c1)[C@H]([C@H]1c3cc(C(=O)O)cc(O)c3C(=O)c3c(O[C@@H]4OC(CO)C(O)C(O)C4O)cccc31)c1cccc(O[C@@H]3OC(CO)C(O)C(O)C3O)c1C2=O (stereo partly drawn),?,?,?,–,–
N#Cc1ccc(-c2csc(NC(=O)c3ccc(S(=O)(=O)N4CCc5ccccc5C4)cc3)n2)cc1,–,–,11µM,–,–
COc1ccccc1N1CCN(Cc2cc(Br)c(O)c3ncccc23)CC1,?,–,–,–,?
COc1ccc(/C=N/Nc2cc(C)nc3ccc(Br)cc23)cc1,·,–,16µM,–,·
COC(=O)C1=CO[C@@H](C)[C@@H]2CN3CCc4c([nH]c5ccccc45)[C@@H]3C[C@H]12,·,?,–,·,·
CSCC[C@H](N)C(=O)N[C@@H](CO)C(=O)N[C@@H](CCCN=C(N)N)C(=O)N1CCC[C@H]1C(=O)N[C@@H](C)C(=O)N[C@@H](CS)C(=O)N1CCC[C@H]1C(=O)N[C@@H](CC(N)=O)C(=O)N[C@@H](CC(=O)O)C(=O)N[C@@H](CCCCN)C(=O)N[C@@H](Cc1ccc(O)cc1)C(=O)N[C@@H](CCC(=O)O)C(=O)O,·,–,–,·,·
CCCOCc1ccc(O)c2ncccc12,·,–,·,–,3.5µM
CCC1OC2(C)OC(=N)C1(C#N)C(C#N)(C#N)C2c1ccccc1 (stereo not drawn),–,–,–,–,–
Cc1cc(/C=C/c2ccc3cc(N(C)C)ccc3[n+]2C)c(C)n1-c1ccccc1,·,?,·,·,22µM
CC(CN(C)C)NC(=O)c1ccc(Cc2nc3ccccc3[nH]2)cc1 (stereo not drawn),·,·,·,·,–
COc1cc(C(=O)N(Cc2cccnc2)Cc2cc3cc4c(cc3[nH]c2=O)OCCO4)cc(OC)c1OC,–,–,18µM,–,–
COc1cccc2cc(-c3nc4ccccc4[nH]3)c(=O)oc12,·,–,–,–,·
Nc1c(C(=O)Nc2ccccc2F)sc2nc(Cc3ccccc3)cc(C(F)(F)F)c12,?,?,–,?,13µM
